From PubChem BioAssay (EPA / NIEHS) come the findings set out here.

The structures appear in SMILES notation. Calls of active or inactive are those of the source. The calls were made as follows: active = hit-call score of the fitted dose curve at least 0.9, where 1 is the maximum; inactive = score below 0.9.

This test can be described thus: ATG_TGFb_CIS: Attagene CIS-FACTORIAL HepG2 Assay for human Transforming Growth Factor (TGF) (AID 2282967). Particulars: HepG2 Attagene CIS TGFb reporter, mRNA transcription; actives raise or lower the signal. Here is the method: ATG_CIS is a cell-based, multiplexed-readout assay that uses HepG2, a human liver cell line, with measurements taken at 24 hours after chemical dosing in a 24-well plate.ATG_TGFb_CIS is one of 52 assay component(s) measured or calculated from the ATG_CIS assay. It is designed to make measurements of mRNA induction, a form of inducible reporter, as detected with fluorescence intensity signals by Reverse transcription polymerase chain reaction (RT-PCR) and Capillary electrophoresis technology.Data from the assay component ATG_TGFb_CIS was analyzed into 1 assay endpoint. This assay endpoint, ATG_TGFb_CIS, was analyzed with bidirectional fitting relative to DMSO as the negative control and baseline of activity. Using a type of inducible reporter, measures of mRNA for gain or loss-of-signal activity can be used to understand the reporter gene at the transcription factor-level as they relate to the gene TGFB1. Furthermore, this assay endpoint can be referred to as a primary readout, because this assay has produced multiple assay endpoints where this one serves a reporter gene function. To generalize the intended target to other relatable targets, this assay endpoint is annotated to the growth factor intended target family, where the subfamily is transforming growth factor beta.
Human liver HepG2 cells are transiently transfected with multiple reporter transcription units (MRTUs) in 6-well plates using FuGene 6 reagent (Roche; 3 ml FuGene/1 mg DNA). The MRTU constructs are regulated by a cis-regulating element (promoter). […] A major difference between the CIS and TRANS system is that in CIS activities of endogenous TFs are measured, whereas the TRANS assay evaluates changes in activities of exogenous, chimeric NR-Gal4 proteins. […] At the end of 24 hour incubation, total RNA was isolated using TriZol reagent (Invitrogen). The isolated RNA is then reverse-transcribed using oligo(dT) primer and Mo-MLV reverse transcriptase (Invitrogen) with DNAse I (Ambion) treatment for 30 min. The one-tenth of the produced cDNA was amplified by PCR using Taq DNA polymerase (Invitrogen) and two reporter sequence-specific primers. The PCR products were fluorescently labeled by primer extension with 6-arboxyfluorescein (6-FAM) 5'-labeled reporter sequence-specific primer (2 min at 95 C, 20 s at 68 C and 10 min at 72 C) and these products were digested with 5U of HpaI (New England Biolabs) for 2h at 37 C. The fragments were purified using Qiaquick PCR columns (Qiagen), analyzed on an ABI 3130xL genetic analyzer (Applied Biosystems) with peak positions identified by using a set of X-rhodamine (ROX)-labeled MapMarker1000 molecular weight standards (BioVentures). The raw capillary electrophoresis data was processed using Attagraph software (Attagene).
With `CCOc1ccc(NC(=O)CC(C)O)cc1` (stereo not given), the AC50 is 0.0975 µM (active).

In the case of `CC(=O)O[C@H]1C[C@@H]2CC[C@@]1(C)C2(C)C`, the molecule was classed as inactive.

In the case of `OCc1ccc(Cl)cc1Cl`, the result was inactive.

With `Nc1c(Cl)cc(Cl)cc1[N+](=O)[O-]`, the molecule was classed as inactive.

With `COc1cccc(OC)c1O`, the result was inactive.

Consider `CCCCCCCCCCCCN1CCCCCC1=O`, for which the molecule was classed as inactive.

Turning to `OCCOCCN1CCN(C2=Nc3ccccc3Sc3ccccc32)CC1`, the molecule was classed as inactive.

Regarding `c1ccc2cc(Nc3ccc(Nc4ccc5ccccc5c4)cc3)ccc2c1`, the call was inactive.

Consider `C=C(C)[C@H]1CC=C(C)C(=O)C1`, for which the outcome was inactive.

Turning to `CC(=O)CC(=O)Nc1ccccc1`, the molecule was classed as inactive.

On to `C=CCCC(=O)/C=C/C1C(C)=CCCC1(C)C` (stereo not given), for which the result was inactive.

In the case of `CC=Cc1ccc(OCC)c(O)c1`, the outcome was inactive.

With `C[Si](C)(C)O[Si](C)(C)C`, the molecule was classed as inactive.

Take `C[N+](C)(C)CCCCCC[N+](C)(C)C`: the call was inactive.

On to `Nc1ccc(N)c2c1C(=O)c1ccccc1C2=O`, for which the molecule was classed as inactive.

Consider `N#Cc1ccc(CC(=O)c2cccc(C(F)(F)F)c2)cc1`, for which the outcome was inactive.

As for `c1ccc(Oc2ccccc2)cc1`, the call was inactive.

In the case of `CCCCC(CC)(CO)CO`, the molecule was classed as inactive.

Regarding `CC(C)(N=C=O)c1cccc(C(C)(C)N=C=O)c1`, the outcome was inactive.

Turning to `CC=Cc1ccc(OC)c(OC)c1`, the result was inactive.

With `Cc1c(OCC(F)(F)F)ccnc1CS(=O)c1nc2ccccc2[nH]1` (stereo not given), the molecule was classed as inactive.

In the case of `CCCCCCC(C)Nc1ccc(Nc2ccccc2)cc1` (stereo not given), the call was inactive.

On to `OCCCCC(O)CO` (stereo not given), for which the molecule was classed as inactive.

As to `CC(O)C1CCCCC1` (stereo not given), the molecule was classed as inactive.

Consider `CC(C)CCOC(=O)c1ccccc1`, for which the molecule was classed as inactive.

`N#Cc1cscn1`: the outcome was inactive.

For `CCCCCCCCc1ccc(S(=O)(=O)O)cc1`, the result was inactive.

For `C=C(C)[C@@H]1CC=C(C)C(=O)C1`, the call was inactive.

On to `COC(=O)c1ccc([N+](=O)[O-])cc1`, for which the molecule was classed as inactive.

Turning to `CCCCCCOCCOCCO`, the molecule was called inactive.

In the case of `O=P(O)(O)O`, the result was inactive.

In the case of `CCCC(=O)c1ccccc1`, the outcome was inactive.

As for `CS(C)=O`, the call was inactive.

As for `Clc1ccc(C(c2ccccc2Cl)C(Cl)Cl)cc1` (stereo not given), the molecule was called inactive.

As to `Nc1ccc(Cl)c([N+](=O)[O-])c1`, the molecule was classed as inactive.

As for `O=c1[nH]c(=O)c2cn[nH]c2[nH]1`, the result was inactive.

Take `COc1ccc(N=Nc2cc(C)c(N=Nc3ccc(S(=O)(=O)O)cc3)cc2OC)cc1`: the AC50 was 172 µM (active).

Turning to `C=C(C)C(=O)OCCOCCOCCOC(=O)C(=C)C`, the result was inactive.

As to `O=C(O)c1cccnc1C(=O)O`, the molecule was classed as inactive.

For `O=C(Nc1ccc([N+](=O)[O-])cc1)Nc1ccc([N+](=O)[O-])cc1` (tested in a mixture with another compound), the molecule was classed as inactive.
